Most compounds without a hit are left out; they make up all but 6% or so of the library.
CRE Fsk mod: CRE-bla signaling modulation under forskolin stimulation; CHO CRE-bla reporter (cAMP response element driving beta-lactamase), forskolin EC10, beta-lactamase ratio; actives 2.5% (n = 71,000); Potency, µM (top dose mostly 38.2 µM), inactives show at the top dose activity change, negative = inhibition, hits mostly activators; active = well fitted activation curve with a large enough effect in the signal ratio, with a control signal flat, not every such curve was filed as active; inconclusive = small, poorly fitted or top-dose-only effect, or effect the other way, or a change in a side signal; the % refers to the signal ratio; note: % of control where 0% means no effect
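Beta-lactamase reporter under a cAMP responsive element in CHO cells; compounds tested in titration series against EC10 NKH 477, 3 h at 37 °C. Read-out: CCF4 FRET ratio 460nm/530nm (excitation 405nm) giving %Activity, fitted to AC50.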
HEK293 cAMP cs: raises cAMP in parental HEK293 cells, TSHR agonist counter-screen | parental HEK293 CNG cAMP sensor, membrane potential fluorescence | Potency, µM (doses to about 57.1 µM), inactives show top-dose activation, most hits filed as activators | actives 2.5% (n = 73,000) | AID 938; note: % of control where 0% means no effect; nearly all actives have a fitted effect of over 55% in size
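Counterscreen for endogenous-receptor signalling: CNG-channel HEK 293 cells report cAMP rise by membrane depolarization. After 60 min dye equilibration with 100 uM RO 20-1724, compounds incubated 30 min before bottom-read fluorescence at 590 nm.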
TSHR ag: agonists of human thyroid stimulating hormone receptor; HEK293-CNG-TSHR cells (CNG channel as cAMP sensor), membrane potential dye, cAMP; Potency, µM (series often up to 57.1 µM), inactives show at the top dose activation, actives largely listed as activators; actives 0.48% (n = 73,000); active = well fitted activation curve with a large enough effect in the main read-out, with a control signal flat, not every such curve was filed as active; inconclusive = small, poorly fitted or top-dose-only effect, or a change in a side signal; inactive = no such curve, though single readings can be large or run the other way; % of control where 0% means no effect;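 note: the control signal comes from parental cells without the receptor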
Target sequence (P16473 whole entry, looked up): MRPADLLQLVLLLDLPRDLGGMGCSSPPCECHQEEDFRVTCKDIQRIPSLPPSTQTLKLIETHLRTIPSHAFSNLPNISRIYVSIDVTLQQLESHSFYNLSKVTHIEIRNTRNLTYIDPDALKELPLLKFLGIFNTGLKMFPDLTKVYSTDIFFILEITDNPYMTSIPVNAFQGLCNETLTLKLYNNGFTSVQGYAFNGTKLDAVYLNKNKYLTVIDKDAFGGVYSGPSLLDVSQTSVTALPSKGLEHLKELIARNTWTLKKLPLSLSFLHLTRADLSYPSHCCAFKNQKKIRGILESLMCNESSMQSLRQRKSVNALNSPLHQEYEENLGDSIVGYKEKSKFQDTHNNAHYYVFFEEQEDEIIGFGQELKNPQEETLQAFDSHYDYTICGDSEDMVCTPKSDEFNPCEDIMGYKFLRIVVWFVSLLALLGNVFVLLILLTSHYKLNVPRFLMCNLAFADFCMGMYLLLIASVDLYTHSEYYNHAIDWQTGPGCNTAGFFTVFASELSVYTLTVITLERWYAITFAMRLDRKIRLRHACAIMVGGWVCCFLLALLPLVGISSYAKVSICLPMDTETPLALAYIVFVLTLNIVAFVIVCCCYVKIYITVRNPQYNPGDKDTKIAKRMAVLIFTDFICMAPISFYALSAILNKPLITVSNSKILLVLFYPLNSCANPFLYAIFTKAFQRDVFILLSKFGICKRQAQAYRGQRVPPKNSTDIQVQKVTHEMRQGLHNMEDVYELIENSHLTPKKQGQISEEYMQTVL
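cAMP rise detected as CNG-channel membrane depolarization by fluorescent dye (emission 590 nm), 30 min after compound, following 60 min dye loading containing 100 uM RO 20-1724 at room temperature. Cells: TSHR/CNG HEK 293, with parental CNG HEK 293 as control.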
ERK AVP inh: blocks ERK signaling stimulated by vasopressin; HEK293-V1b, vasopressin-stimulated pERK AlphaScreen; Potency, µM (highest dose often 57.5 µM), inactives show top-dose activity, negative = inhibition, most hits filed as inhibitors; actives 0.99% (n = 72,000); AID 995; note: % is set by controls: 0 for no effect and ±100 for the full control effect; nearly all actives have a fitted effect of over 55% in size
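V1b-HEK293 cells; cpd 30 min 37C; 25 nM vasopressin 5 min; lyse 10 min; AlphaScreen beads 5 hr RT. Normalized to DMSO basal and 25 nM vasopressin; AC50 by Hill fit.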
The depositor's hits bear a star; ? = inconclusive; . = not tested or not shown; [ ] = another dose, or the depositor's remark. Unless noted, calls come from the whole dose curve; as a rule, active = well fitted curve in the direction sought with a large enough effect; inconclusive = small, poorly fitted or top-dose-only effect, or another doubt; inactive = no such curve, though single readings can be large; an effect the other way counts as inactive or inconclusive. Potency is the fitted concentration of half-maximal effect.

SMILES	CRE Fsk mod	HEK293 cAMP cs	TSHR ag	ERK AVP inh
CCCOC(=O)c1ccc(OCC(O)Cn2c(C)nc3ccccc32)cc1 (centres undefined)	-13%	?	?	13µM*
CCOc1ccccc1NC(=O)c1ccccc1NS(C)(=O)=O	-8%	17%	7%	-7%
c1ccc2c(c1)CCC[C@@H]2C1=NCCN1	-5%[17.1 µM]	12%[25.6 µM]	-4%[25.6 µM]	-2%[25.7 µM]
Cc1ccc(-c2cc(C(=O)NCc3ccco3)c3ccccc3n2)o1	?	5%	.	14%
c1ccc(-c2ccc(N3CCCC4(CCNCC4)C3)cc2)cc1	?	-53%	?	?
COC(=O)c1sccc1NC(=O)c1ccoc1C	10µM*	30%	21%	-4%
Cc1c(CN(C)C)c2c(n1C)C(=O)c1ccc(Br)cc1-2	3.2µM*	-17%	-20%	?
COc1ccccc1CNc1cc(-c2cccc(NS(C)(=O)=O)c2)ncn1	?	-5%	13%	?
CN=C(NC#N)NCCSC[C@H]1N=CN=C1C	0%[17.1 µM]	?	?	1%[25.7 µM]
O=C(c1ccco1)N1CCC(c2nc(-c3ccccc3Cl)no2)CC1	5%	?	?	-22%
Cn1cc(S(=O)(=O)Nc2ccc(F)cc2F)c(=O)n(C)c1=O	?	19%	2.5µM*	.
COc1ccc(OC)c(-c2cc(C(=O)N3CCCc4ccccc43)no2)c1	3.2µM*	?	?	9%
O=C1CCCN1CCCNc1ncnc2c1[nH]c1ccc(Cl)cc12	1µM*	3%	4%	?
COc1ccc(-c2cc(C(F)F)n3ncc(C(=O)N4CCN5CCCC5C4)c3n2)cc1 (centres undefined)	?	16µM*	?	-4%
Cc1nc(NCc2ccccc2)c2nc(-c3ccccc3)n(C(C)CN(C)C)c2n1 (centres undefined)	-15%	24%	17%	-1%
CC1(C)O[C@@H]2O[C@H]([C@H](O)CO/N=C3/[C@H]4O[C@@H]4[C@@H](O)[C@H]4[C@H]3CCn3c(=O)n(-c5ccccc5)c(=O)n34)[C@@H](O)[C@@H]2O1	.	2%[11.4 µM]	7%[11.4 µM]	19%[11.5 µM]
CC(C)=CCC/C(C)=C/CO/N=C1/C[C@@H](O)[C@@H](O)[C@@H]2[C@@H]3C(=O)N(C4CCCCC4)C(=O)[C@H]3CC[C@@H]12	.	-12%[11.4 µM]	-9%[11.4 µM]	16%[11.5 µM]
Cc1nn(C)cc1CN(C)C(=O)c1cc2nc(-c3ccco3)cc(C(F)(F)F)n2n1	13µM*	2%	9%	-14%
COc1cccc(C(=O)CSc2nnc(-c3cc(OC)c(OC)c(OC)c3)o2)c1	?	19%	.	7%
Cc1ccc(-c2nn(C)c(=O)c3ccccc23)cc1S(=O)(=O)N1CCCC1	3.2µM*	18%	49%	.
CC(Oc1ccc(Br)cc1)C(=O)N1CCc2ccccc21 (centres undefined)	?	25µM*	?	64%
CC[C@H](C)N(C)C(=O)c1cc2ccccc2c(-c2ccccc2Cl)n1	-22%	?	25µM*	-15%
COc1ccc2[nH]cc(CCNc3ncnc4ccc(-c5cccc(C#N)c5)cc34)c2c1	2.5µM*	-37%	?	-18%
CN1CCN(c2ncc3nc(-c4cc(F)cc(F)c4)c(=O)n(CCC#N)c3n2)CC1	?	6%	-6%	-23%
Cc1ccccc1-c1nnc(-c2ccc(Br)cc2)o1	1%	3.2µM*	?	14%
SMILES	CRE Fsk mod	HEK293 cAMP cs	TSHR ag	ERK AVP inh
COc1cc(C2CC(=O)c3c([nH]c(C(=O)OCCOC(C)C)c3C)C2)cc(OC)c1OC (centres undefined)	-15%	?	?	4µM*
COc1ccc(-c2cc(C(=O)N3CCCc4ccccc43)no2)cc1OC	?	25µM*	?	6%
COc1cccc(-c2nn(C)c3sc(C(=O)N4CCN(c5ccccn5)CC4)cc23)c1	?	?	?	7%
O=C(O)c1ccc(CO)o1	-10%	7%	0%	11%
CCOc1ccc(-c2cc(CCCC(=O)NCc3cccnc3)no2)cc1	4%	?	?	13µM*
CC[C@H](NC(=O)c1c(C)c(-c2ccccc2)nc2ccccc12)c1ccccc1	?	16µM*	?	36%
Cc1c(-c2nc(N)nc(Nc3ccccc3F)n2)oc2ccccc12	4µM*	15%	24%	-19%

Bioassay records (PubChem)
